Assay outcomes from PubChem.
Rows were chosen to be rich in hits. Some 10% of all compounds tested hit in one or more screens of this group.
3T3 cytotox = Cytotoxic Profiling in NIH 3T3 Cell Line of Diverse Libraries Using Quantitative High-Throughput Screening; NIH 3T3 viability, CellTiter-Glo ATP luminescence, 48-72 h; Potency, µM (series often up to 96.7 µM), without a hit: at the top dose activity change, negative = cytotoxicity, actives largely listed as inhibitors; hit rate 4.3% among 94,000; AID 1345082, 2018; also: % is scaled to controls: 0 for no effect and ±100 for the full control effect; nearly all actives have a fitted effect of over 55% in size
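Cytotoxicity is measured as loss of cellular ATP: NIH 3T3 cells (400/well) are exposed to compound for 48 or 72 hr at 37 °C, then CellTiter-Glo luminescence is imaged after 10 min at room temperature.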
hNpr1 antagonist = Natriuretic polypeptide receptor (hNpr1) antagonism - Primary qHTS; Atrial natriuretic peptide receptor 1 (Homo sapiens), P16066; HEK293 hNpr1 GloSensor cGMP, ANP-stimulated luminescence; Potency, µM (titrated, usually from 46.3 µM), inactives show top-dose activity change, negative = inhibition, hits mostly inhibitors; hit rate 1.6% among 76,000; calls by dose curve; also: % is scaled to controls: 0 for no effect and ±100 for the full control effect; nearly all actives have a fitted effect of over 60% in size
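HEK293 cells stably expressing human Npr1 and cGMP GloSensor pGS-40F, loaded 2 h with 2% GloSensor reagent, given compound 30 min at room temperature. Luminescence read before and 20 min after 0.1 nM hNppA.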
HEK cytotox = Cytotoxic Profiling in HEK 293 Cell Line of Diverse Libraries Using Quantitative High-Throughput Screening | HEK 293 viability, ATP luminescence (CellTiter-Glo), 48-72 h | Potency, µM (highest dose often 115 µM), for the others: top-dose activity change, negative = cytotoxicity, usual class: inhibitors | hit rate 6.6% among 94,000 | AID 1345083, 2018; also: % is scaled to controls: 0 for no effect and ±100 for the full control effect; nearly all actives have a fitted effect of over 60% in size
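250 HEK 293 cells/well; compound by pintool; incubated 48 or 72 hr at 37 degree Celsius; CellTiter-Glo added, 10 min RT, luminescence imaged.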
FLuc inh = Firefly luciferase inhibition profiling of diverse chemical library using quantitative high-throughput screening; Luciferin 4-monooxygenase (Photinus pyralis), P08659; purified P. pyralis luciferase, luminescence, biochemical; Potency, µM (titrated, usually from 115 µM), hits mostly inhibitors; hit rate 2.5% among 76,000; AID 1347043, 2019; also: % is scaled to controls: 0 for no effect and ±100 for the full control effect; nearly all actives have a fitted effect of over 65% in size
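Biochemical qHTS: compound (6-point titration) added to 10uM D-luciferin plus 10uM ATP in Tris acetate pH 7.5 buffer with Mg, Tween-20 and BSA, then purified enzyme at 10nM; light output imaged.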
GPT2 inh = Primary qHTS assay for inhibitors of Glutamate pyruvate transaminase 2 (GPT2) | Alanine aminotransferase 2 (Homo sapiens), Q8TD30 | Recombinant GPT2, coupled pyruvate oxidase/HRP Amplex Red fluorescence | Potency, µM (doses to about 57.7 µM), for the others: at the top dose activity change, negative = inhibition, usual class: inhibitors | hit rate 0.25% among 100,000; also: % is scaled to controls: 0 for no effect and ±100 for the full control effect; nearly all actives have a fitted effect of over 60% in size
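Inhibition is scored from Amplex Red fluorescence generated when pyruvate oxidase and HRP act on pyruvate released by GPT2. Reactions contain 10ng/uL enzyme, 250uM a-KG and 2mM L-alanine and run 30 min at room temperature.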
Npr1 antag conf = Natriuretic polypeptide receptor (hNpr1) antagonism - Confirmation. shares compounds with hNpr1 antagonist. HEK293 hNpr1 cGMP GloSensor luminescence, ANP-stimulated. Potency, µM (top dose mostly 57.6 µM), without a hit: at the top dose activity change, negative = inhibition, hits mostly inhibitors. hit rate 76% among 1,400. AID 1347044, 2019; calls by dose curve; also: nearly all actives have a fitted effect of over 70% in size
NPR2 antag = Natriuretic polypeptide receptor (hNpr2) antagonism - Subtype selectivity assay; shares compounds with hNpr1 antagonist; HEK293 hNpr2 GloSensor cGMP luminescence, CNP-stimulated; Potency, µM (top dose mostly 57.6 µM), for the others: at the top dose activity change, negative = inhibition, most hits filed as inhibitors; hit rate 67% among 1,400; calls by dose curve; also: nearly all actives have a fitted effect of over 70% in size
Target sequence (P20594 whole entry, looked up): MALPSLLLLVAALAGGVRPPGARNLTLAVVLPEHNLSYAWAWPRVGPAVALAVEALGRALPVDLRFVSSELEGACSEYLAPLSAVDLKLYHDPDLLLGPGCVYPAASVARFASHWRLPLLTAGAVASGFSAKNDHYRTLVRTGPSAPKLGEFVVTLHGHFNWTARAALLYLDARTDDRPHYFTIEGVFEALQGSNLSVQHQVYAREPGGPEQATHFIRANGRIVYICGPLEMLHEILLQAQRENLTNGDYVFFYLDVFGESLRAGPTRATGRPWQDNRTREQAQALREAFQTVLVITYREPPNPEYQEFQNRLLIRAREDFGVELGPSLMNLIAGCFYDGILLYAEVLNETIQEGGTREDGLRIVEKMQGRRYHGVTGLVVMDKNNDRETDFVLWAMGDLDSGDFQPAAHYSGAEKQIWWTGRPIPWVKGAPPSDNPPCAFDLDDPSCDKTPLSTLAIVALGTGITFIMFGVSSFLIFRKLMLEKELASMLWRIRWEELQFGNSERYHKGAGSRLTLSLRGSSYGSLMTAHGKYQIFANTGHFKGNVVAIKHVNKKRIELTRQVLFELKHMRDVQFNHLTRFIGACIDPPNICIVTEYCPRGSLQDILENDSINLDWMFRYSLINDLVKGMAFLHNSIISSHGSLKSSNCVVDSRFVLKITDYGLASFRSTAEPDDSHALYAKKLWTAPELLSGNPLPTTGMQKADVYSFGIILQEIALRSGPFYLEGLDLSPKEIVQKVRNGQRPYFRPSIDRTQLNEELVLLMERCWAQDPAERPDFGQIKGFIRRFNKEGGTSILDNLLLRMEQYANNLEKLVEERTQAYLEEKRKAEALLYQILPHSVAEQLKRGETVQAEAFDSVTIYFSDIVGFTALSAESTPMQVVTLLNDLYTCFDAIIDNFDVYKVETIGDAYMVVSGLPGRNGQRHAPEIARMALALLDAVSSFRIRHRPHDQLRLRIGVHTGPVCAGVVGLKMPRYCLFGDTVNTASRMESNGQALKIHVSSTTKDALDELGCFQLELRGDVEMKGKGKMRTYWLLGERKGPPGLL
FLuc inh counter = Natriuretic polypeptide receptor (hNpr1) antagonism - Confirmation firefly luciferase (FLuc) inhibition counterscreen; shares compounds with hNpr1 antagonist; purified FLuc enzyme, luminescence, Km substrate; Potency, µM (highest dose often 57.6 µM), for inactives: at the top dose activity change, negative = inhibition, hits mostly inhibitors; hit rate 0.7% among 1,400; also: 0% is about no effect
GloSensor ctrl = Natriuretic polypeptide receptor (hNpr1) antagonism - Counterscreen GloSensor control cell line. shares compounds with hNpr1 antagonist. HEK293 GloSensor cGMP, SNP-stimulated, luminescence. Potency, µM (highest dose often 57.6 µM), for inactives: top-dose activity change, negative = inhibition, most hits filed as inhibitors. hit rate 69% among 1,400. AID 1347051, 2019; calls by dose curve; also: % is scaled to controls: 0 for no effect and ±100 for the full control effect; nearly all actives have a fitted effect of over 70% in size
The depositor's hits bear a star; [ ] = another dose, or the depositor's remark. Unless noted, calls follow the shape of the dose curve; as a rule, active = well fitted curve in the direction sought with a large enough effect; inconclusive = small, poorly fitted or top-dose-only effect, or another doubt; inactive = no such curve, though single readings can be large; an effect the other way counts as inactive or inconclusive. Potency is read from the fitted curve at half-maximal effect.

For OC[C@@H](O)CNc1nccc(C2(c3ccccc3Cl)CCNCC2)n1 the results were 3T3 cytotox 1%, hNpr1 antagonist 3%, HEK cytotox inactive, FLuc inh inactive and GPT2 inh -2%.
Screening CCn1c2c(c(=O)n1Cc1ccccc1)CCN(C(=O)c1ccc(Oc3ccccc3)cc1)C2 returned 3T3 cytotox inconclusive, hNpr1 antagonist 11µM*, HEK cytotox inconclusive, FLuc inh inactive, GPT2 inh -6%, Npr1 antag conf 24µM*, NPR2 antag 22µM*, FLuc inh counter 0% and GloSensor ctrl 19µM*.
For O=C(NCCc1ccc(Cl)cc1)c1cn2cc(-c3ccccc3)sc2n1 the results were 3T3 cytotox -3%, HEK cytotox 4% and GPT2 inh inactive.
`CC1Cc2cc(-c3ccnc4ncnn34)ccc2O1` (centres undefined) gave 3T3 cytotox inconclusive, hNpr1 antagonist 3%, HEK cytotox -20%, FLuc inh inactive and GPT2 inh inactive.
COc1ccccc1-c1cccc(CN2CCC(N[S+](=O)([O-])CCC(F)(F)F)CC2)c1 was read as 3T3 cytotox inconclusive, HEK cytotox inconclusive and GPT2 inh -5%.
Screening COc1ccc(CN2CCCCC23Cc2ccccc2CNC3=O)c(OC)n1 (centres undefined) returned 3T3 cytotox inconclusive, HEK cytotox inconclusive, GPT2 inh inconclusive, Npr1 antag conf inconclusive, NPR2 antag 17µM*, FLuc inh counter -1% and GloSensor ctrl 4%.
`O=C(Nc1ccc(Cl)cc1)N1Cc2[nH]cnc2C[C@H]1c1nc(-c2ccccc2)no1` gave 3T3 cytotox 32µM*, hNpr1 antagonist -22%[70.6 µM], HEK cytotox 79µM*, FLuc inh inactive, GPT2 inh 3%[88.5 µM], Npr1 antag conf inconclusive, NPR2 antag inconclusive, FLuc inh counter inconclusive and GloSensor ctrl -26%[86.2 µM].
Screening O=C(Nc1cccc(Cl)c1)C1CCN(c2cc(C(F)(F)F)ncn2)CC1 returned 3T3 cytotox inconclusive, hNpr1 antagonist inconclusive, HEK cytotox inconclusive, FLuc inh inactive, GPT2 inh inactive, Npr1 antag conf 24µM*, NPR2 antag inconclusive, FLuc inh counter 5% and GloSensor ctrl inconclusive.
`Cc1cccc(C(=O)N2CCCC2c2nc(C3CCOCC3)no2)c1` (centres undefined) gave 3T3 cytotox -25%, hNpr1 antagonist 20%, HEK cytotox -2%, FLuc inh inactive and GPT2 inh inactive.
For Cc1ccc(C(=O)N2CCN(c3cc(-c4cccs4)[nH]n3)CC2)c(C)c1 the results were 3T3 cytotox 7.9µM*, hNpr1 antagonist inconclusive, HEK cytotox 45µM*, FLuc inh inactive, GPT2 inh inactive, Npr1 antag conf 27µM*, NPR2 antag 24µM*, FLuc inh counter 4% and GloSensor ctrl 27µM*.
CC(C)(C)C(=O)N[C@H]1CO[C@H]2[C@@H]1OC[C@@H]2Nc1nccc(-c2ccc(-c3ccccc3)cc2)n1 was read as 3T3 cytotox -30%, hNpr1 antagonist inconclusive, HEK cytotox inconclusive, FLuc inh inactive, GPT2 inh -42%, Npr1 antag conf 22µM*, NPR2 antag inconclusive, FLuc inh counter -1% and GloSensor ctrl 22µM*.
Screening CN1c2cccnc2CN(Cc2ccccn2)CC[C@H]1CO returned 3T3 cytotox -8%[174 µM], hNpr1 antagonist 4%[70.6 µM], HEK cytotox -14%[172 µM], FLuc inh inactive and GPT2 inh inactive.
Screening O=C(Nc1ccc(Cl)cc1)c1nc2c(o1)CCN(CC1CC1)CC2 returned 3T3 cytotox inconclusive, hNpr1 antagonist inconclusive, HEK cytotox inconclusive, FLuc inh inactive, GPT2 inh inactive, Npr1 antag conf inconclusive, NPR2 antag -26%[86.2 µM], FLuc inh counter -22%[86.2 µM] and GloSensor ctrl inconclusive.
`COc1cc(C(=O)N2CCC(Cc3nc(-c4ccc(F)cc4)no3)CC2)cc(OC)c1OC` gave 3T3 cytotox inconclusive, hNpr1 antagonist 13µM*, HEK cytotox inconclusive, FLuc inh inactive, GPT2 inh inactive, Npr1 antag conf 14µM*, NPR2 antag 19µM*, FLuc inh counter -1% and GloSensor ctrl 15µM*.
CCCCS(=O)(=O)Nc1ccc([C@H]2OCC(=O)N(Cc3ccccc3)[C@@H]2CO)cc1 was read as 3T3 cytotox inconclusive, hNpr1 antagonist 4%[70.6 µM], HEK cytotox inconclusive, FLuc inh inactive and GPT2 inh -6%[88.5 µM].
Screening CCc1ncc2c(=O)n(Cc3ccc(OC)cc3)ccn12 returned 3T3 cytotox -26%, hNpr1 antagonist 10µM*, HEK cytotox inconclusive, FLuc inh inactive, GPT2 inh -11%, Npr1 antag conf 12µM*, NPR2 antag 12µM*, FLuc inh counter -3% and GloSensor ctrl 8.6µM*.
COC(=O)c1ccc2nc(C[C@@H]3C[C@@H](C(C)C)[C@H](CNC4CCN(C(C)=O)CC4)C=C3C)[nH]c2c1 was read as 3T3 cytotox inconclusive, hNpr1 antagonist 1%, HEK cytotox inconclusive, FLuc inh inactive and GPT2 inh inactive.
